Screening data as filed in PubChem BioAssay.
Hits are enriched below; roughly 11% of the tested compounds scored in any of these assays.
Pf growth 48h: Primary qHTS for delayed death inhibitors of the malarial parasite plastid, 48 hour incubation; P. falciparum luciferase growth in erythrocytes, 48 h; Potency, µM (doses to about 28.7 µM), actives largely listed as inhibitors; actives 5.9% (n = 310,000); AID 504832, 2011
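Firefly luciferase activity from engineered P. falciparum reports growth; inhibitors lower the luminescent signal. Cultures contained 2% hematocrit erythrocytes at 0.1% final parasitemia.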
AMA1-RON2 inh: qHTS for Inhibitors of AMA1-RON; Towards Development of Antimalarial Drug Lead: Primary Screen | AID 720542, 2013 | Potency, µM (top dose mostly 58.2 µM), usual class: inhibitors | Plasmodium falciparum AMA1 (3D7) - RON2 peptide interaction | actives 0.2% (n = 360,000) | AlphaScreen AMA1-biotinylated RON2 peptide binding; further: nearly all actives have a fitted effect of over 45% in size
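AMA1 (3D7) with his tag at 25 nM final met compounds first, then biotinylated RON2 peptide at 25 nM; detection used donor plus acceptor beads, 10 µg/mL apiece, read by AlphaScreen after 30 min at room temperature.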
Pf growth 96h: Primary qHTS for delayed death inhibitors of the malarial parasite plastid, 96 hour incubation | AID 504834, 2011 | Potency, µM (titrated, usually from 28.7 µM), most hits filed as inhibitors | P. falciparum luciferase reporter growth, 96 h | actives 6.9% (n = 320,000)
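Erythrocytes infected with luciferase-expressing P. falciparum were dispensed at 2% hematocrit and 0.05% parasitemia (final), then incubated with compounds 96 hours at 37 C in 5% CO2. Luminescence after detection reagent addition reported growth.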
HCV inhibitor: qHTS Assay for Inhibitors of Hepatitis C Virus (HCV) | Huh7.5.1 HCVcc-Cre infection, luciferase reporter, 44 h | Potency, µM (titrated, usually from 41.8 µM), most hits filed as inhibitors | actives 3.4% (n = 340,000)
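1,000 cells/well; 4 h culture; + compound; + HCVcc-Cre (~0.5 moi); 44 h; luciferase substrate, RT 15 min; read 15 sec.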
Large screens that a line does not name were inactive. The call rests on the fitted dose curve; in most records, active means well fitted curve in the direction sought with a large enough effect; inconclusive means small, poorly fitted or top-dose-only effect, or another doubt; inactive means no such curve, though single readings can be large; an effect the other way counts as inactive or inconclusive.

N=C(N)c1ccc2cc(OC(=O)c3ccc(N=C(N)N)cc3)ccc2c1	Pf growth 48h 12µM, Pf growth 96h 1.1µM (no result: AMA1-RON2 inh, HCV inhibitor)
CCOC(=O)/C=C/C(=O)OCC(=O)Nc1c(Cl)cccc1Cl	Pf growth 48h 13µM
Cc1ccc(C)c(N2CCN(C(=O)CCCn3c(=S)[nH]c4cc5c(cc4c3=O)OCO5)CC2)c1	Pf growth 48h 12µM, Pf growth 96h inconclusive, HCV inhibitor inconclusive
Cc1cc(C)c2cc(CN(Cc3nnnn3C3CCCCC3)CC3CCCO3)c(=O)[nH]c2c1 (centres undefined)	Pf growth 48h 13.1µM, HCV inhibitor inconclusive
Cc1sc2nc(SCC(=O)Nc3c(C)n(C)n(-c4ccccc4)c3=O)n(C)c(=O)c2c1C	none
CC[C@H](NC(=O)CC[C@H]1O[C@@H](n2cnc3c(NC(=O)c4ccccc4)ncnc32)[C@H](O)[C@@H]1O)c1ccccc1	none (no result: Pf growth 48h, Pf growth 96h, HCV inhibitor)
COc1ccc(S(=O)(=O)N2CCN(CCCOc3ccc(F)cc3)CC2)cc1OC	Pf growth 48h inconclusive, Pf growth 96h 4.65µM, HCV inhibitor 11.2µM
Cc1ccc2cc(CN(Cc3cccs3)Cc3nnnn3C(C)(C)C)c3nnnn3c2c1	none (no result: AMA1-RON2 inh)
CN(C)c1oc(-c2ccccc2Cl)nc1P(=O)(c1ccccc1)c1ccccc1	Pf growth 96h 11.7µM, HCV inhibitor inconclusive (no result: Pf growth 48h)
COc1ccc(CCNC(=O)C(=O)NCC2OCCN2S(=O)(=O)c2ccc(Cl)cc2)cc1 (centres undefined)	HCV inhibitor 11.2µM
CC(C)NC(=O)NC1C2CC3CC(C2)CC1C3 (centres undefined)	Pf growth 48h inconclusive, Pf growth 96h 10.4µM
CC12CCC(C(=O)N(CC(O)CN3CCCCCC3)C1=O)C2(C)C (centres undefined)	none
Cc1ccc(S(=O)(=O)N2CCN(C(=O)COC(=O)c3ccc(Cl)c(S(N)(=O)=O)c3)CC2)c(C)c1	none (no result: Pf growth 48h, Pf growth 96h)
Cc1cccc(Oc2ccccc2NC(=O)C2=COCCO2)c1	Pf growth 48h inconclusive
Cc1cc(C(=O)N/N=C/c2ccc([N+](=O)[O-])s2)c2ccccc2n1	Pf growth 48h 4.7µM, HCV inhibitor 11µM
Cn1nc(C(C)(C)C)cc1C(=O)NCc1ccc2c(c1)OCO2	HCV inhibitor 1µM
CSc1ccc(NC(=O)C(C)N2CCN(C)CC2)cc1 (centres undefined)	AMA1-RON2 inh inconclusive
COCCn1c(SCC(=O)NC2CC2)nc2ccccc21	none
COC(=O)c1ccc(NS(=O)(=O)c2cc(-c3cc(C)no3)ccc2OC)cc1	Pf growth 48h inconclusive
CCOC(=O)C1=CCN(S(=O)(=O)c2ccccc2C)C1c1cccc(Cl)c1 (centres undefined)	none (no result: Pf growth 48h, Pf growth 96h, HCV inhibitor)
CCOc1ccc(C2C(C(=O)Nc3ccccc3)=C(C)N=c3s/c(=C/c4cccc(OCC(=O)O)c4)c(=O)n32)cc1 (centres undefined)	Pf growth 48h 0.465µM, Pf growth 96h inconclusive
COc1ccc(C(=O)NC(=S)N2CCOCC2)cc1Br	Pf growth 48h inconclusive, Pf growth 96h inconclusive
CC12CCC(O)CC1CCC1C2CCC2(C)C(C3=CC(=O)OC3)CCC12O (centres undefined)	HCV inhibitor 5µM (no result: Pf growth 48h, Pf growth 96h)
NC(=O)NC(=O)CSc1nnc(-c2ccco2)n1Cc1ccccc1	none
O=C(COC(=O)c1cc([N+](=O)[O-])ccc1N1CCOCC1)NCc1ccc(F)cc1	none
O=C(CCl)c1ccc2c(c1)CCN2C(=O)C1CC1	Pf growth 96h 10.4µM (no result: AMA1-RON2 inh, HCV inhibitor)
Cc1cc(N2CCCC2=O)cc(C)c1S(=O)(=O)NCCOc1ccc(C(C)(C)C)cc1	Pf growth 48h 13.1µM, Pf growth 96h inconclusive, HCV inhibitor 11.2µM
NS(=O)(=O)c1ccc(N=Cc2c(O)n(-c3nccs3)c(=O)c3ccccc23)cc1	Pf growth 48h 4.7µM, Pf growth 96h inconclusive
CC1SC2(NC1=O)C1CC3CC(C1)CC2C3 (centres undefined)	Pf growth 96h inconclusive
S=c1[nH]nc(-c2ccccn2)n1/N=C/c1ccc(-c2ccccc2Br)o1	none
CCC(C)N(C(=O)c1csnn1)C(C(=O)NC1CCCC1)c1c(F)cccc1Cl (centres undefined)	none
NC(=O)CSc1nnc(-c2ccc([N+](=O)[O-])cc2)o1	none
NS(=O)(=O)c1ccc(N=Nc2c(-c3ccccc3)[nH]n(-c3nc(-c4ccccc4)cs3)c2=O)cc1	HCV inhibitor 6.31µM
O=C(Cn1cnc2ccccc2c1=O)N1CCN(c2ccccc2)CC1	none
O=C(CSc1nnc(-c2ccco2)n1Cc1ccccc1)NC(=O)NCc1ccccc1	Pf growth 48h inconclusive, Pf growth 96h 12µM
c1ccc(Cn2cc(-c3ccccc3)cn2)cc1	Pf growth 96h inconclusive
CCn1c(COc2ccccc2)nnc1SCC(=O)NC1CCCCC1	Pf growth 48h 2.9µM
CCn1c(O)c(N=NC(=O)Cn2ccc(C(F)(F)F)n2)c2ccccc21	none
Cc1ccc(C)c(NC(=O)CSc2ccc(S(=O)(=O)N3CCCC3)cn2)c1	Pf growth 48h inconclusive
CCCC1C(=O)Nc2ccccc2N1C(=O)c1ccc(C(C)(C)C)cc1 (centres undefined)	Pf growth 48h inconclusive, Pf growth 96h 9.3µM, HCV inhibitor inconclusive
FC(F)(F)c1cc(-c2cccs2)nc(-n2cc(Cl)cn2)n1	Pf growth 96h inconclusive, HCV inhibitor 10µM (no result: Pf growth 48h)
C=CCc1cccc(/C=N/NC(=O)CCCNc2ccc(C)cc2)c1O	Pf growth 96h inconclusive
CC(C)(C)NC(=O)CCCCCCCC(=O)NC(C)(C)C	none
CCNC(=S)N/N=C(\C)c1cccc(C(F)(F)F)c1	Pf growth 96h 12µM, HCV inhibitor inconclusive
COc1cccc(C(=O)Nc2ccc3c(cc2=O)[C@@H](NC(C)=O)CCc2cc(OC)c(OC)c(OC)c2-3)c1	Pf growth 48h 8.3µM, Pf growth 96h inconclusive, HCV inhibitor 32µM
CCC1CN(C(=O)NCc2cccc(OC)c2)c2cc(Cl)ccc2O1 (centres undefined)	Pf growth 48h inconclusive, HCV inhibitor 5.62µM
CCn1nc(NC(=O)c2ccncc2)c2cc3cccc(C)c3nc21	Pf growth 96h 2.1µM, HCV inhibitor inconclusive
COc1cc(-c2nc3cnccn3c2Nc2ccccc2)ccc1O	Pf growth 48h inconclusive, Pf growth 96h 5.2µM
Cc1cccn2c(CN3CCNC(=O)CC3)c(C(=O)N(C)CCc3ccccc3)nc12	Pf growth 96h 1.9µM
COc1ccc(C2=Nn3c(nnc3C3CCCCC3)SC2)cc1OC	Pf growth 96h 4.65µM, HCV inhibitor inconclusive (no result: Pf growth 48h)
Cc1cccc(OCc2nnc(SCC(=O)NC3CCCC3)n2C)c1	none
O=C(OCC(=O)N1CCCc2ccccc21)c1cccc(S(=O)(=O)N2CCc3ccccc32)c1	none
